Structures are written as SMILES. The whole screen tested about 65,000 compounds, of which about 450 (0.69%) were called active. The list comes from a sample in which actives are over-represented; it also holds similar structures and randomly drawn compounds. Unmarked numbers belong to inactive results.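 How the source made its calls: active means activation above a set limit, the screen-wide mean activation plus 3 SD (cut at about 8.5% in these data); inactive means the rest.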

The results in this text go back to PubChem BioAssay AID574 (The Scripps Research Institute Molecular Screening Center, 2007).

For this assay, the target named is 5-hydroxytryptamine receptor 1E (Homo sapiens) (UniProt P28566). Briefly: activation of human serotonin 5HT1E receptor – cell-based, HTS, primary screen (AID 574).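 Further: 100% = positive control agonist at 1 µM giving full maximal response.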 Conditions: CHO 5-HT1E Ga15 NFAT-bla reporter, FRET; at 6 µM; stronger effect = higher value; 0% DMSO wells, 100% control agonist wells.
Chain of 5-hydroxytryptamine receptor 1E (Homo sapiens) (P28566 whole entry, looked up): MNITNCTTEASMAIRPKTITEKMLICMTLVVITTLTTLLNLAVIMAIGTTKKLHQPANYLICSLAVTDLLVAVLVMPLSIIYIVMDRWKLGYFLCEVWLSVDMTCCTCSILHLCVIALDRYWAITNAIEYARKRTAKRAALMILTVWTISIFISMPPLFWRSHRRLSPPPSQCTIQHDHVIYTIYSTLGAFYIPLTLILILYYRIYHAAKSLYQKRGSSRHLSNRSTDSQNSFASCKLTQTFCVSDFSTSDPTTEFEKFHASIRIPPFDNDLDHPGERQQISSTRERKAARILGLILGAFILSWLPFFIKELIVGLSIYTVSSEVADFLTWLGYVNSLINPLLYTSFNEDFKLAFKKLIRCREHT
Take `CCn1c(Cc2ccccc2)nnc1SCc1nc2ccccc2c(=O)[nH]1`: the activation was -0.1%. `Cc1cccc(NC(=O)CSc2nnc(CCCCCNC(=O)OC(C)(C)C)o2)c1C`: the activation is -1.3%. As for `O=C(Nc1ccccc1C(F)(F)F)c1cc(-c2ccc(O)cc2)on1`, the activation was 0.1%. `CCOC(=O)N1CCC(NC(=O)c2ccc3nc(N4CCOCC4)sc3c2)CC1`: the activation is -0.6%. As to `CC(=O)c1c(N)n(C)c(=O)n(C)c1=O`, the activation is 22.1% (active). On to `COc1ccc(N2C(=O)CCC(C(=O)Nc3ccccn3)C2c2ccc(OC)c(OC)c2)cc1` (stereo not given), for which the activation was 2.5%.

Regarding `Cc1ccc2nc(-c3ccc(SCC(=O)Nc4cc(C)on4)nc3)[nH]c2c1`, the activation is -0.4%.

On to `COc1ccc(OCC(=O)OCC(=O)Nc2ccc(S(=O)(=O)N3CCCCC3)cc2)cc1`, for which the activation was -0.3%. Then `CC(C)CNC(=O)C1CCCN(S(=O)(=O)c2ccc(-n3cnnn3)cc2)C1` (stereo not given), with -0.3%; and `O=C(Nc1c(-c2ccccc2)nc2c(Br)cc(Br)cn12)c1ccco1`, with -0.3%. With `NS(=O)(=O)c1cc2c(cc1Cl)NC(C(Cl)Cl)NS2(=O)=O` (stereo not given), the activation is -0.1%. For `CCCC1C(c2ccccc2)C(C#N)(C#N)C2(C#N)CC1(N)NC2=O` (stereo not given), the activation was 0.5%. Consider `COCCCNC(=O)C1CC(=O)N(c2ccc(C)cc2)C1` (stereo not given), for which the activation was -1.2%. Then `CC(=O)Nc1cccc(Oc2cc(C#N)c(C#N)cc2N2CCOCC2)c1`, with -0.6%; and `CSc1nc2ccc(S(=O)(=O)N3CCc4ccccc43)cc2s1`, with 0.9%. As to `CCCN1C(=O)C(NC(C)=O)c2cc(OC)ccc21` (stereo not given), the activation is 0.7%. On to `O=C(Nc1cccc2c1CCCC2)C1CCN(C(=O)NC2CCCCC2)CC1`, for which the activation was -1.2%. Then `Cc1cc(C)c(C)c(S(=O)(=O)Nc2ccc(O)cc2)c1C`, with -0.5%. Then `CCOc1ccc(-c2nnn(CC(=O)N3CCN(c4ccc(OC)cc4)CC3)n2)cc1OCC`, with -1.1%; and `Cc1cc(=O)n(C)c(=O)n1CCCNc1ccccc1`, with -0.1%. Then `Cc1nc2c(-c3ccccc3)c(C)[nH]n2c(=O)c1Cl`, with -0.7%; and `Cc1nn(-c2cc(Cl)ccc2N)c(=O)c2ccccc12`, with -0.1%; and `CN(C)c1ccnc2sc3c(=O)n(Cc4ccccc4)cnc3c12`, with 0.2%.

With `CCCCn1nnnc1NCc1cc(OC)c(OC)c(OC)c1`, the activation was -0.7%. On to `CCOC(=O)CCc1c(C)c(C#N)c2[nH]c3ccccc3n2c1=O`, for which the activation is -0.2%.

For the compound `CCCN(c1ccc(C(C)C)cc1)S(=O)(=O)c1c(C)[nH]c(=O)[nH]c1=O`, the activation is -0.3%. Then `CC1CN(C2CCCCC2)c2nc3c(c(=O)n(C)c(=O)n3C)n2C1` (stereo not given), with -0.2%; and `C[C@@H](Nc1nc(-c2ccccc2)nc2c1oc1ccccc12)C(=O)O`, with -0.7%. Then `CCN1C(=O)CS/C1=N\c1nccs1`, with -0.1%; and `Cn1nnnc1SCc1cc(=O)[nH]c2ccccc12`, with -0.5%; and `COc1cccc(C(CC(=O)NCCN2CCOCC2)NS(=O)(=O)c2ccc(C)cc2)c1OC` (stereo not given), with 0.5%.

As for `Cn1c(NC(=O)c2ccco2)c(-c2ccccc2Cl)c(=O)c2ccccc21`, the activation was 0.2%. With `Cc1ccc(NC2=NC(c3ccccc3)n3c(nc(C)cc3=O)N2)cc1` (stereo not given), the activation is 0.3%.

For `COCCCNC(=O)COc1cc(C)c(Cl)c(C)c1`, the activation is -0.3%. As for `CCc1ccc(Nc2ncc3c(n2)CC(c2ccco2)CC3=O)cc1` (stereo not given), the activation was -0.5%. With `Cc1cn(COC/C=C/c2ccccc2)c(=O)[nH]c1=O`, the activation was 0.2%. Take `CCOc1ccc(NC(=O)N2CCN(CC)CC2)cc1`: the activation is -0.5%. In the case of `O=C(CC(NCCN1CCOCC1)C(=O)O)Nc1cccc(Cl)c1` (stereo not given), the activation was -1.2%.

Regarding `COc1ccccc1CNC(=O)Cn1cc2c(n1)CCCC2`, the activation is -0.6%.

Consider `Cc1cc(C(=O)COC(=O)c2cccs2)c(C)n1-c1c(C)n(C)n(-c2ccccc2)c1=O`, for which the activation is -0.2%. Then `CN1CCN(Cc2c(O)ccc3c2oc(=O)c2ccccc23)CC1`, with -1.2%; and `CC(=C1C(=O)c2ccccc2C1=O)N1CCN(c2ccccn2)CC1`, with 0.2%. Then `CCOc1cc(NC(=O)c2ccco2)c(OCC)cc1NC(=O)COc1ccccc1`, with 9.5% (active). Then `CCS(=O)(=O)N1CCN(C(=O)c2cccs2)CC1`, with 0.5%; and `COc1ccc(S(=O)(=O)Nc2ccc(S(=O)(=O)N3CCCCC3)cc2)cc1OC`, with 0.4%. For `O=C(NC1(C(F)(F)F)N=C2SCCN2C1=O)c1ccco1` (stereo not given), the activation is -0.1%.

`Cc1cc(=O)[nH]c(SCC(N)=O)c1C#N`: the activation was 0.8%. For `COc1cccc(OCCOc2cccc(/C=N/n3cnnc3)c2)c1`, the activation is -0.3%.

On to `Cc1ccc(F)cc1NC(=O)c1ccc2c(c1)OCO2`, for which the activation was -0.9%.

Take `COCCNC(=O)Cn1cc2c(n1)CCCCC2`: the activation is -0.1%. For `Cc1oc(-c2cccc(Cl)c2)[n+]([O-])c1C`, the activation was 0.2%. With `N#Cc1c(/N=C/N2CCCC2)oc(-c2ccccc2)c1-c1ccccc1`, the activation was 0.2%.

Consider `O=C(Nc1ccc(Oc2ccccc2)cc1)c1ccco1`, for which the activation is 0.3%. For the compound `CCc1c(C)nc(N)n2c(SCC(=O)N3CCN(c4ccccc4)CC3)nnc12`, the activation was -0.4%. Take `CC1Cc2ccccc2N1C(=O)Cn1cnc2ccccc2c1=O` (stereo not given): the activation is -0.8%. Then `COc1cccc(-c2nc3n(n2)C(c2ccccc2Cl)C(C(N)=O)=C(C)N3)c1` (stereo not given), with -0.2%; and `O=C(CN1CCN(CC(=O)Nc2ccc3c(c2)OCO3)CC1)Nc1ccc(F)cc1`, with -0.7%. Then `O=C(CCCn1c(=O)[nH]c2cc(Cl)ccc2c1=O)NCCN1CCN(c2ccccc2)CC1`, with 1%; and `CCc1c(C)sc(NC(=O)OC)c1C(=O)N1CCOCC1`, with 14.2% (active).

In the case of `CCOC(=O)c1sc(N(Cc2ccccc2)C(=O)CN2C(=O)CN(C)C2=O)nc1C`, the activation is 0.8%. In the case of `CC1=C(C(=O)OC2CCCCC2)C(c2cccnc2)n2ncnc2N1` (stereo not given), the activation is -0.4%.

With `Cc1ccc(-n2nc3c(c2NC(=O)c2ccc4c(c2)OCO4)CSC3)c(C)c1`, the activation is -0.1%.

As for `O=C(c1ccc2c(c1)C(=O)N(c1ccc(Cl)cc1)C2=O)N1CCN(c2ccccn2)CC1`, the activation was 0.4%.

As to `CC1(C)Cc2ccccc2-c2nnc(-c3cccc(O)c3)n21`, the activation was 0.2%.

For the compound `Cc1cnc(C(=O)OCC(=O)Nc2ccc(Cl)cc2Cl)cn1`, the activation was 0.2%. With `COc1ccccc1C(=O)C(O)c1ccccc1OC` (stereo not given), the activation was -0.2%. Then `CCCCC(CCC(=O)Nc1ccc(C(=O)OCC)cc1)C(=O)O` (stereo not given), with -0.3%; and `Cc1cccc2c1N(CC(=O)OC(C)C)C(=O)C2=O`, with 0.3%; and `CCC(=O)Nc1ccccc1N1CCN(S(C)(=O)=O)CC1`, with -0.7%. Then `Cc1ccc(CNC(=O)CCCNC(=O)c2ccc(Cl)cc2)n1C`, with -0.6%. Turning to `CS(=O)(=O)N(C(=O)NC(=O)NC1CCS(=O)(=O)C1)C1CCCCC1` (stereo not given), the activation was 0.1%.

In the case of `CCOc1ccc2nc(NC(=O)CSc3nc4c(c(=O)n(C)c(=O)n4C)n3CC)sc2c1`, the activation was -0.3%.

Consider `CC1CCCC(NC(=O)CN2CCN(Cc3ccc(Cl)cc3)C2=O)C1C` (stereo not given), for which the activation was -0.6%. Regarding `CC(C)Cn1c(N)c(C(=O)NCc2cccs2)c2nc3ccccc3nc21`, the activation is 18.4% (active).

Turning to `O=C(Nc1ccccc1)N(Cc1cccnc1)Cc1ccco1`, the activation is 10.7% (active).

On to `CCN(CC)P(=O)(C(NC(=O)OC)C(F)(F)C(F)(F)C(F)(F)C(F)F)N(CC)CC` (stereo not given), for which the activation is 0.8%.

On to `CCOC(=O)C1(c2ccccc2)NC(c2ccc(N(C)C)cc2)C2C(=O)N(C)C(=O)C21` (stereo not given), for which the activation is 0.7%.

For `COC(=O)COc1ccc(S(=O)(=O)N2CCOCC2)cc1`, the activation was -0.6%. Regarding `NC(=S)c1ccc(C(N)=S)o1`, the activation is 0%. For the compound `CN(C(=O)C1CCOC1)c1nnc(-c2cccnc2)s1` (stereo not given), the activation is -1.1%. `CCSc1nc(=S)n(CC)c(C)c1C(C)=O`: the activation is -0.3%.

Take `O=C(OC1CCOC1=O)c1ccc(-c2nc3ccccc3s2)s1` (stereo not given): the activation was -0.6%. Then `O=C(Nc1nnc(-c2ccc(Cl)cc2)o1)c1ccccc1Br`, with -0.9%. Then `CC(=O)N1CCN(c2cccc(C)c2C)CC1`, with 0.3%; and `O=C(Nc1ccccc1C(=O)N1CCOCC1)C1CCC(=O)N1C1CCCC1` (stereo not given), with 0.6%.

With `CC(=O)OCc1cc(=O)n(C)c(=O)n1C`, the activation is -1.2%. Then `CCCCN(C)C(=O)c1ccc2c(c1)N(CC)C(=O)c1ccccc1S2(=O)=O`, with -1.1%; and `O=C(O)CC(Cn1cnnn1)c1ccccc1` (stereo not given), with 1.2%. Then `CCOc1ccccc1/C=c1\sc2nc(-c3ccco3)nn2c1=O`, with 0.9%; and `Cc1ccc2nc3n(c(=O)c2c1)CCC3`, with -0.8%; and `CC1CCCC(N2CCN(C(=O)c3ccc(F)cc3)CC2)C1` (stereo not given), with -0.1%. Then `N#Cc1nc(Cc2ccccc2)oc1NCCc1ccccc1`, with -0.8%; and `COc1cccc(OC)c1C(=O)Nc1nnc(C(C)C)s1`, with -0.1%. For `C=CCn1c(N)c(C(=O)OCC(C)C)c2nc3ccccc3nc21`, the activation is 0.4%. With `Cc1cc(=O)oc(C)c1C(=O)NCc1ccc(F)cc1`, the activation is -0.2%. Take `Cc1ccnc(SCCn2c(N(C)Cc3ccccc3)nc3c2c(=O)n(C)c(=O)n3C)n1`: the activation was -0.1%. As to `Cc1cc(C)nc(SCc2nnc(SCC(=O)Nc3ncc(C)s3)n2Cc2ccco2)n1`, the activation was 0.8%.

For `O=C(O)CN(Cc1ccco1)S(=O)(=O)c1ccc(F)cc1`, the activation is 0%.

Regarding `Cc1nc(NC(CC(C)C)C(=O)O)c2nc(C)oc2n1` (stereo not given), the activation is -1.1%. Then `CC1CN(c2cc(=O)n(Cc3ccc(F)cc3)c(=O)[nH]2)CC(C)O1` (stereo not given), with 0.8%.
